Test results taken from PubChem BioAssay AID1529 (NMMLSC, 2009).
About 4,200 (1.4%) of roughly 290,000 compounds were called active.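 How the source made its calls: active means binding response more than 3 SD above or below the average of its plate-row segment, actives on both sides; inconclusive means wells at one plate position flagged as instrument error; inactive means the rest.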 The full list was thinned out, with actives kept by preference.

Target: Mitogen-activated protein kinase kinase kinase 3 (Homo sapiens) (UniProt Q99759)
Experiment: modulators of MEKK3-MEK5 PB1 binding, primary screen, biochemical, wildtype MEKK3, multiplex bead flow cytometry, Alexa488-MEK5 (AID 1529);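 further: Alexa488 bead fluorescence after subtracting the streptavidin-only scavenger bead signal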
Conditions: bead-based flow cytometry, Alexa488-MEK5 binding to MEKK3; at 10 µM; actives lie on both sides; 0 = blocked by unlabeled MEK5, 100 = vehicle

Sequence of Mitogen-activated protein kinase kinase kinase 3 (Homo sapiens) (Q99759 whole entry, looked up): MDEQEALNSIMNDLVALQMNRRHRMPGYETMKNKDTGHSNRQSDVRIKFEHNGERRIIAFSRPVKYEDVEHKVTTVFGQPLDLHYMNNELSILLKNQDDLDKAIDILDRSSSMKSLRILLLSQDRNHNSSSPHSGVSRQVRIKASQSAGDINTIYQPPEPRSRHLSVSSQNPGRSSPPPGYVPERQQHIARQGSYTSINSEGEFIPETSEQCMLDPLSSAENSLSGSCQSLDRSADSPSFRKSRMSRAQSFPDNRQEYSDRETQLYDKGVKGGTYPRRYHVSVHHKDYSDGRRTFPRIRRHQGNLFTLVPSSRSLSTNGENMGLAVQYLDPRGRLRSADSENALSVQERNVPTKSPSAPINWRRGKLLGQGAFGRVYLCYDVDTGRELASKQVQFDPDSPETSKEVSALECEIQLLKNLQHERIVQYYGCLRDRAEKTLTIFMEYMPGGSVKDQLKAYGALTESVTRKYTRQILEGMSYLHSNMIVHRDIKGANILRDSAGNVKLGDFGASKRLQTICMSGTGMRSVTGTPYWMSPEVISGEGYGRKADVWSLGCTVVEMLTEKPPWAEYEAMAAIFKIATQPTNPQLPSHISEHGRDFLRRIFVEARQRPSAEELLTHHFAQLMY

Compound	binding response (% of control)
Cc1nc2ccc(S(=O)(=O)NCC(=O)O)cc2s1	106% (inactive)
Cc1ccc(-c2nc3ccccc3[nH]2)cc1NC(=O)c1sc2ccccc2c1Cl	102% (inactive)
Cc1ccc(C(=O)NC(=S)Nc2ccc3[nH]c(=O)[nH]c3c2)cc1C	145% (active)
COc1ccccc1C(=O)N/C(=C/c1ccco1)C(=O)Nc1ccc(C(=O)O)cc1	102% (inactive)
CCOC(=O)C1Nc2ccc(C(F)(F)F)cc2C2C=CCC12 (stereo not given)	99% (inactive)
O=C(O)c1ccc(NC(=O)c2ccc(COc3ccc(Cl)cc3)o2)cc1	103% (inactive)
CC(=O)Nc1ccc(C(=O)Nc2nc(-c3cc(C)n(Cc4ccccc4)c3C)cs2)cc1	131% (active)
CC1(C(=O)O)CCC(C(=O)Nc2ccc(Cl)c(Cl)c2)C1(C)C (stereo not given)	103% (inactive)
CCS(=O)(=O)Nc1ccc(C2=NN(C(C)=O)C(c3cccs3)C2)cc1 (stereo not given)	55% (inactive)
COc1ccc(Cc2nc3ccc(C(=O)N4CCC(N(C)C)C4)cc3o2)cc1 (stereo not given)	97% (inactive)
CCOC(=O)CC1C(=O)NCCN1c1nc2c(C)cccn2c(=O)c1/C=C1\SC(=S)N(C(C)CC)C1=O (stereo not given)	93% (inactive)
Cc1ccnc(N2CCCC(C(=O)NC3CC3)C2)n1 (stereo not given)	100% (inactive)
COCCOC(=O)C1=C(C)Nc2nc(C)nn2C1c1ccccc1 (stereo not given)	97% (inactive)
CN(c1ccccc1)c1ccc(/C=c2\s/c(=C(/C#N)C(=O)C(C)(C)C)n(Cc3ccco3)c2=O)cc1	47% [inhibitor] (active)
COc1ccc(CNC(=O)C2(CC3CC(c4ccccc4)=NO3)CCN(C(=O)c3cccc(O)c3)CC2)cc1 (stereo not given)	99% (inactive)
O=C(Cc1cccc2ccccc12)Nc1ccc2oc(-c3ccccc3)nc2c1	129% (active)
COc1cc(-c2nnc(Cn3cc(C(F)(F)F)ccc3=O)o2)cc(OC)c1OC	2% [inhibitor] (active)
C=CCN1CN(S(=O)(=O)c2ccc(OC)cc2)c2nc3ccccc3nc21	100% (inactive)
CCOc1ccccc1NC(=O)COc1ccc(S(=O)(=O)N2CCCC2)cc1	98% (inactive)
O=C(OCc1cc2ccccc2[nH]c1=O)c1cccnc1	109% (inactive)
CC1CN(CC(=O)NC(C)c2ccccc2)CC(C)O1 (stereo not given)	101% (inactive)
Cc1ccc(N2CCN(C3=NC(=O)/C(=C\c4cccs4)S3)CC2)cc1	98% (inactive)
CCOC(=O)c1sc2nc(C)nc(Nc3ccc(OC)c(OC)c3)c2c1C	101% (inactive)
CCC(Cc1ccccc1)NC(=O)C1CCCCC1 (stereo not given)	101% (inactive)

Compound	binding response (% of control)
O=c1[nH]snc1-c1c(Cl)cccc1Cl	105% (inactive)
Cc1ccc(S(=O)(=O)N(C)CC(=O)OCC(=O)Nc2ccccc2)cc1	94% (inactive)
CC(=O)C1=C(O)C(=O)N(c2ccc(Br)cc2)C1c1ccc([N+](=O)[O-])cc1 (stereo not given)	98% (inactive)
O=C(N/N=C/c1cccc([N+](=O)[O-])c1)c1ccncc1	107% (inactive)
CCN1CCN(c2nc(Nc3cc(OC)ccc3OC)nc(Nc3cc(OC)ccc3OC)n2)CC1	37% [inhibitor] (active)
CC(C)CCC(C)NC(=O)c1ccc2nccnc2c1 (stereo not given)	61% (inactive)
CC(C)C(C)NC(=O)COc1ncnc2ccccc12 (stereo not given)	106% (inactive)
COC(=O)c1cc(NC(=O)c2ccco2)ccc1N1CCOCC1	95% (inactive)
COc1cc([N+](=O)[O-])ccc1NC(=O)CN1CCCC1	104% (inactive)
COCOc1cc(O)c(C(=O)/C=C/c2ccc(OCOC)c(OCOC)c2)c(OCOC)c1	104% (inactive)
CCCC[C@@H]1CN=C(N)N1CCCC	89% (inactive)
Cc1nonc1C1CCCN1Cc1nc(-c2ccc(F)cc2F)oc1C (stereo not given)	85% (inactive)
O=C(O)CSCc1nc2ccccc2s1	96% (inactive)
O=C(Nc1cccc(NC(=O)c2cccc(F)c2)c1)c1ccccc1	101% (inactive)
Cc1ccc(OCC(=O)Nc2ccc3oc(=O)ccc3c2)cc1C	102% (inactive)
NC(=S)N/N=C/c1coc2cc(Cl)ccc2c1=O	92% (inactive)
O=C(Nc1ccc2oc(-c3ccc4ccccc4c3)nc2c1)c1cccs1	121% (inactive)
O=C(Nc1cccc2ncccc12)c1ccc(-c2ccc(Cl)cc2Cl)o1	102% (inactive)
O=C(CC(c1ccccc1)c1ccccc1)NCC(O)c1ccc([N+](=O)[O-])cc1 (stereo not given)	101% (inactive)
CCC1Oc2ccccc2N(CC(=O)NCCCN2CCN(CC)CC2)C1=O (stereo not given)	105% (inactive)
Cc1cc(OCC(=O)Nc2c(C)n(C)n(-c3ccccc3)c2=O)ccc1[N+](=O)[O-]	96% (inactive)
CCOc1ccc(NC(=O)Nc2ccc(N(C)C(C)=O)cc2)cc1	101% (inactive)
COc1ccccc1N(CC(=O)N/N=C(\C)c1ccccc1O)S(=O)(=O)c1ccc(C)cc1	102% (inactive)
CCc1nn(CCCC(=O)Nc2ccc(C)cc2C)c(=O)c2cc3occc3n12	99% (inactive)

Compound	binding response (% of control)
CC(=O)Nc1ccc(S(=O)(=O)N2CCC(C(=O)NC3CC3)CC2)cc1	104% (inactive)
CCNC(=O)CSc1nc(-c2ccccc2)cs1	132% (active)
C#CC(C)(C)NC(=O)c1cnc(-c2ccccc2)nc1-c1ccccc1	105% (inactive)
COC(=O)c1ccc(/C=N/NC(=O)C(=O)N2CCCCCC2)cc1	101% (inactive)
O=C(N/N=C/c1cccnc1)c1cc2ccccc2cc1O	99% (inactive)
CN(C)CCCN(C(=O)COc1ccccc1)c1nc2c(Cl)cccc2s1	35% [inhibitor] (active)
O=C1CC(N2CCN(c3ccc(F)cc3)CC2)C(=O)N1c1ccccc1 (stereo not given)	100% (inactive)
Cc1cc(C)cc(NC(=O)CN2C(=O)c3ccccc3C2=O)c1	97% (inactive)
O=C(CN(C(=O)c1nsc(Cl)c1Cl)c1cccc(F)c1)NC1CCCC1	99% (inactive)
C=CCN(CC=C)S(=O)(=O)c1ccc(C(=O)Nc2sc3c(c2C(N)=O)CCCCC3)cc1	66% [inhibitor] (active)
Cn1c(=O)c2sccc2n(Cc2ccc(Br)cc2)c1=O	101% (inactive)
Cc1ccccc1C(=O)Nc1ccc(N2CCCCCC2)cc1	80% (inactive)
COc1cc(NC(=O)C2CCN(c3cnccn3)CC2)cc(OC)c1	102% (inactive)
COC(C[C@@H]1O[C@@H]1C(=O)[C@H](C)OCc1ccccc1)OC	98% (inactive)
C#CC(C)(C)NC(=O)CSc1nc2c(c(=O)n(C)c(=O)n2C)n1CCCC	108% (inactive)
Cc1cc(N2CCOCC2)nc2ccc(NC(=S)N3CCN(Cc4ccccc4)CC3)cc12	92% (inactive)
COC(C[C@@H](O)C[C@@H](O)[C@H](C)OCc1ccccc1)OC	101% (inactive)
CCOC(=O)c1ccc(CS(=O)c2ccc(Cl)cc2)o1 (stereo not given)	100% (inactive)
COC(=O)c1ccccc1NC(=O)C1(S(=O)(=O)c2ccc(Cl)cc2)CC1	102% (inactive)
COc1ccc(C(=O)Cc2cnn(-c3ccccc3)c2)c(O)c1	101% (inactive)
Cc1noc(C)c1S(=O)(=O)N(C)Cc1ccccc1	3% [inhibitor] (active)
CC1CCCN(CC(=O)Nc2cc(Cl)ccc2Oc2ccccc2)C1 (stereo not given)	107% (inactive)
Cc1cc2cc(CNC(=O)c3ccc(S(=O)(=O)N4CCOCC4)cc3)ccc2[nH]1	94% (inactive)
CCOC(=O)c1sc2nc(C)[nH]c(=O)c2c1C	97% (inactive)

Compound	binding response (% of control)
COc1ccc(N2CCN(Cc3nnc(-c4ccccc4)o3)CC2)cc1	139% (active)
CC(=O)c1cccc(NC(=S)N2CCN(S(C)(=O)=O)CC2)c1	102% (inactive)
COc1cccc(/C=N\NC(=O)C2=NNC(=O)C2C)c1O (stereo not given)	128% (active)
O=C(Nc1cccc2ncccc12)C(Cl)(Cl)Cl	101% (inactive)
Cc1cccc(Nc2nc(NCCO)nc(N3CCCC3)n2)c1	106% (inactive)
CCc1ccc(NC(=O)Cn2nnc(C(=O)NCc3ccc4c(c3)OCO4)c2N)cc1	100% (inactive)
COc1ccc2[nH]c(=O)c(CN(Cc3cccnc3)S(=O)(=O)c3ccccc3F)cc2c1	100% (inactive)
CN(CCNC(=O)c1cc2c(-c3ccccc3F)nn(C)c2s1)C1CCCCC1	108% (inactive)
C=CCn1c(-c2ccc3[nH]c(C)c(C)c3c2)n[nH]c1=S	105% (inactive)
Cc1ccc2oc(C(=O)N3CCN(C)C[C@@H]3C(C)C)c(C)c2c1	102% (inactive)
COc1ccc(CNc2nnnn2C)cc1	51% [inhibitor] (active)
O=C(CCN1CCN(C/C=C/c2ccccc2)CC1)Nc1ccccc1Cl	104% (inactive)
O=C(Nc1cccc(-c2nc3ccccc3[nH]2)c1)c1ccc(C(=O)Nc2cccc(-c3nc4ccccc4[nH]3)c2)cc1	63% [inhibitor] (active)
CC1(C)C=Cc2c(ccc3c2OC[C@@H](c2ccc(O)cc2O)C3)O1	108% (inactive)
O=C(c1ccco1)N1CCN(c2cccc(Cl)c2)CC1	2% [inhibitor] (active)
COc1cc2cc(C(=O)N/N=C/c3cccc(OC)c3OC)[nH]c2cc1OC	94% (inactive)
FC(F)(F)c1nc(-c2ccccc2)ncc1-c1nnnn1-c1ccccc1	48% [inhibitor] (active)
O=C(c1ccc(CS(=O)(=O)c2ccccc2)o1)N1CCN(c2ccccc2)CC1	102% (inactive)
CCCCc1nnc(NC(=O)CSc2nc(C)cc(=O)[nH]2)s1	98% (inactive)
COc1cc2c(C(=O)N(C)c3cc(Cl)ccc3OC)cn(C)c(=O)c2cc1OC	102% (inactive)
CC(=O)N1CCN(CC(C)(C)NS(=O)(=O)c2ccc(C)cc2)CC1	102% (inactive)
O=C1C=CC(=O)N1c1ccc(N2CCCCC2)cc1	49% [inhibitor] (active)
COc1cc(OC)cc(C(=O)OCC(=O)Nc2sccc2C(N)=O)c1	97% (inactive)
